# The whole screen tested about 350,000 compounds, of which about 31,000 (8.9%) were called active. Roughly 15% stayed inconclusive and do not appear here. Shown is part of a subset that was picked to be rich in actives. Entries that show only a call come without a potency. A number with no mark means an inactive call. Calls come from the whole dose curve; as a rule, active = well fitted inhibition curve with a large enough effect; inconclusive = small, poorly fitted or top-dose-only effect; inactive = no such curve, though single readings can be large or run the other way.
# Target: Histone-lysine N-methyltransferase EHMT2 (Homo sapiens) (UniProt Q96KQ7)
# Assay: qHTS Assay for Inhibitors of Histone Lysine Methyltransferase G9a; note: nearly all actives have a fitted effect of over 75% in size
# Settings: G9a H3K9 monomethylation, AlphaScreen, 2 h; series mostly up to 59 µM
# Excerpt: Methylated lysines, on the N-terminal tails of histone proteins serve as epigenetic markers to recruit factors that can then modify local chromatin structure to lead to functional consequences. G9a and other members of the SUV39 family of the SET domain-containing superfamily of histone lysine methyltransferases (HMT) have been identified to specifically methylate Lys9 of histone H3 (H3K9). G9a catalyzes the mono- and di-methylation of H3K9 in mammalian euchromatic regions, where the resulting H3K9me2 is indicative of transcriptional repression. […] The inhibition of G9a will result in transcriptional activation and work synergistically with DNA methyltransferase and histone deacetylase inhibitors, to kill cancer cells. This qHTS assay for identification of G9a inhibitors is a chemiluminescence based AlphaScreen (PerkinElmer). Methylation of biotinylated-histone peptide is measured through specific antibody-based detection, in conjunction with streptavidin-coated donor and anti-IgG antibody-coated acceptor beads. The method is particularly well suited for detection of inhibitors acting by the desired histone peptide competitive mechanism and is applicable to testing other HMTs. Although AlphaScreen has significant advantages with its utility in a variety of epigenetic target assays, the primary screening data provided in this deposition should be used with caution due to the prevalence of screening artifacts. An AlphaScreen counterscreen is highly recommended to be run against any putative actives to eliminate non specific artifacts. Alternatively, one can use other AlphaScreen assays in PubChem to filter out promiscuous hits. Quinn et al. A chemiluminescence-based method for identification of histone lysine methyltransferase inhibitors. Mol Biosyst 6(5): 782-8. 2010. PMID: 20567762 [2] Baell,Holloway. New substructure filters for removal of pan assay interference compounds (PAINS) from screening libraries and for their exclusion in bioassays. J Med Chem. 53(7):2719-40. 2010. PMID: 20131845 NIH Molecular Libraries Probe Production Network [MLPCN] NIH Chemical Genomics Center [NCGC] Structural Genomics Consortium (SGC) NIH Grant: 5U54 MH084681-02
# To each well of a 1,536w plate, 2ul of HMT enzyme (final 20nM) were added, using a nanoliter dispenser. The G9a- and GLP-inhibitor BIX-01294 (CID: 25150857) are used as an intraplate control, with a 16-point titration in duplicate. A Kalypsys pin-tool transferred 23nl of library compound solution in DMSO to each well. Following a 15 min incubation of enzyme with compounds at room temperature, 1ul mixture of b-H3K9 peptide substrate (final 500nM) and SAM cofactor (final 20uM) were added. Reactions were allowed to proceed at room temperature for 2 hours. Methylated b-H3K9 peptide product was detected with 0.5 ug/mL rabbit polyclonal anti-monomethyl histone H3K9 antibody (Abcam Inc., Cambridge, MA) and 20 ug/mL each streptavidin-coated donor and anti-rabbit IgG acceptor AlphaScreen beads. Antibody and beads were added in a 1ul dispense, for a final volume of 4ul, and plates were incubated, protected from the light, for 10 min at room temperature. Microplates were then read on an EnVision multilabel plate reader using the 1,536 plate HTS AlphaScreen aperture (excitation time 80 ms, measurement time 240 ms).
# Potency is the fitted concentration of half-maximal effect.
# Histone-lysine N-methyltransferase EHMT2 (Homo sapiens), sequence (Q96KQ7 913-1193 limits assumed): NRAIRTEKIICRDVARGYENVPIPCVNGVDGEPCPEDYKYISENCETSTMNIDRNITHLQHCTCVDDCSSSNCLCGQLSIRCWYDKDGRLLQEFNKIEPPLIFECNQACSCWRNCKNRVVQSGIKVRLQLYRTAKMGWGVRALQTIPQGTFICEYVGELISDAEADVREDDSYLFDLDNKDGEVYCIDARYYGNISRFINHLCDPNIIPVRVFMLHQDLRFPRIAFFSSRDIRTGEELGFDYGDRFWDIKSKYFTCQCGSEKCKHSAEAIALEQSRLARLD
SMILES,Potency,"activity, negative = inhibition"
O=[N+]([O-])c1cccc(/C([O-])=C(/C(=S)Nc2ccccc2F)[n+]2ccccc2)c1,28.2 µM (active),
COc1ccc(C(=O)c2oc3ccccc3c2NC(=O)COc2cccc(C)c2)cc1,inactive,
O=C(NCc1cccs1)c1ccc2c(c1)ncn2C1CCCC1,50.1 µM (active),
Cc1nc(N2CCOCC2)c2c(C(=O)NCc3cccc(Cl)c3)c(C)oc2n1,inactive,
COc1ccc(CC(=O)OC(C)C(=O)Nc2ccc(S(N)(=O)=O)cc2)cc1 (stereo not given),,-8.93% [at 2.33 µM]
CC(=O)NC(Cc1c[nH]c2ccccc12)C(=O)O (stereo not given),inactive,
Oc1ccc(-n2nnnc2SCc2c(F)cccc2Cl)cc1,inactive,
Cc1nc(Nc2ccc3c(c2)OCCO3)c2nnn(Cc3ccccc3Cl)c2n1,inactive,
CC(C)c1ccc(OCC(=O)N(Cc2ccc(N(C)C)cc2)C2CCS(=O)(=O)C2)cc1 (stereo not given),12.6 µM (active),
CCCN(C(=O)Cn1ncc2c([nH]c3ccc(C)cc32)c1=O)c1ccccc1C,inactive,
CN(CC(=O)Nc1ccc(Cl)cc1)CC(=O)Nc1cccc2ccccc12,,-44.6% [at 12.7 µM]
CCOc1ccc(-n2c(SCC(=O)NCc3ccccc3)nc3n[nH]c(C)c3c2=N)cc1,inactive,
CN1C2CCC1CC(NC(=O)c1ccc([N+](=O)[O-])cc1)C2 (stereo not given),,10.7% [at 102 µM]
CCc1ccc(CN(Cc2ccco2)C(=O)COc2ccc(Cl)c(C)c2)cc1,inactive,
O=C(N/N=C/c1cccc(Br)c1)c1ccc(N2CCCC2=O)cc1,79.4 µM (active),
CC(=O)c1c(C)oc2ccc(NS(=O)(=O)c3ccc(C(=O)O)cc3)cc12,inactive,
O=C(CN1CCN(c2ccccn2)CC1)Nc1ccc(Br)cc1,inactive,
O=c1o[nH]c(-c2ccccc2)c1N=Nc1c(F)cccc1Cl,28.2 µM (active),
COc1ccccc1-c1nc(SC)n[nH]1,inactive,
COCCNCCOCCOc1cccc(OC)c1,,-4.05% [at 102 µM]

SMILES,Potency,"activity, negative = inhibition"
COc1cccc(C(=O)N(Cc2cccc(Cl)c2)Cc2ccco2)c1,inactive,
O=C(Nc1cccnc1)c1cccc(S(=O)(=O)N2CCCC2)c1,inactive,
O=C(c1ccccc1)c1cc(-c2ccccn2)c(N2CCOCC2)s1,,-7.68% [at 102 µM]
CN(C(=O)C1CCN(c2ncnc3c2nc2n3CCCCC2)CC1)C1CCCCC1,inactive,
O=C(NCc1ccc(F)cc1)c1ccc2nc(N3CCCCC3)sc2c1,inactive,
COc1ccccc1CNC(=O)c1ccccc1NC(=O)c1nsc2ccccc12,inactive,
CCOc1ncccc1C(=O)NNC(=O)c1cccc(S(=O)(=O)Nc2ccccc2OC)c1,inactive,
COC(=O)CCc1sc(Nc2ccc(Br)cc2)nc1-c1ccc(OC)cc1,35.5 µM (active),
Cc1ccc(C)c(Cn2c(C(=O)O)c(CNCc3cccs3)c3ccccc32)c1,inactive,
COc1ccc(C2c3c(oc4ccccc4c3=O)C(=O)N2Cc2ccc3c(c2)OCO3)cc1 (stereo not given),inactive,
CC(C)(C)c1cc(P(=O)(c2ccccc2)c2ccccc2)ccc1O,inactive,
O=C(CNC(=O)c1ccc2ccccc2c1)Nc1ncccc1O,,20.5% [at 2.33 µM]
O=C(O)c1cc(S(=O)(=O)N(Cc2ccccc2)c2ccccc2)ccc1Cl,,-15% [at 102 µM]
Cn1c(CNc2nc(-c3ccccc3)cs2)nnc1SCC(=O)c1ccccc1,39.8 µM (active),
COc1ccc(S(=O)(=O)/N=C2\C=C(NS(=O)(=O)c3ccccc3)C(=O)c3ccccc32)cc1,8.91 µM (active),
COc1ccccc1C(=O)NCCC(=O)NCC(c1ccco1)N1CCCCC1 (stereo not given),inactive,
CCc1ccc(-c2cc3c(=O)n(CC(=O)NCCCN4CCN(Cc5ccccc5)CC4)nc(C)n3n2)cc1,inactive,
Cc1cccc(NC(=O)c2cccc(C(=O)Nc3cccc(C)c3C)n2)c1C,50.1 µM (active),
COc1ccc(CNc2nc(-c3ccc(Cl)cc3)nn2S(=O)(=O)c2ccc(C)cc2)cc1,inactive,
CCCCCOC(=O)c1ccc(N2C(=O)C3C4C=CC(C4)C3C2=O)cc1 (stereo not given),inactive,

SMILES,Potency,"activity, negative = inhibition"
Cc1ccc(-c2nc(-c3cccnc3)sc2CC(=O)Nc2ccc(C)c(Cl)c2)cc1,8.91 µM (active),
CC1CCCC(C)N1C(=O)CSc1nnnn1C1CCCC1 (stereo not given),inactive,
CCc1nc2cccnc2n1-c1ccc(CC(=O)Nc2c(C)cccc2C)cc1,inactive,
O=C(Cn1ncn2nc(-c3cccs3)cc2c1=O)NCc1cccc(Br)c1,inactive,
Cc1ccc(C)c(NC(=O)COC(=O)Cn2c(C)csc2=O)c1,inactive,
Cc1cccc(-n2c(C)cc(/C=N\NC(=O)c3cccs3)c2C)c1,inactive,
OCC(CO)NC1C[C@](O)(CO)[C@@H](O)[C@H](O)[C@H]1O (stereo not given in full),inactive,
CCOC(=O)c1c(NC(=O)c2ccc(S(=O)(=O)N(CC)CC)cc2)sc2c1CCCCC2,inactive,
CC(C)[C@@H]1COC(c2cccc(C3=N[C@H](C(C)C)CO3)c2)=N1,,55% [at 102 µM]
CNC(=S)NNC(=O)c1oc2nc(-c3ccccc3)cc(-c3ccco3)c2c1N,10 µM (active),
CCNC(=S)N1CCN(CCN=CC2=C(O)CC(C)(C)CC2=O)CC1,,26.3% [at 102 µM]
COc1ccc(NC(=O)c2cc3cc(C)ccc3n2C)cc1,inactive,
Nc1nnc(SCn2nnc3ccccc3c2=O)s1,28.2 µM (active),
COc1ccccc1C(=O)CSc1cccc[n+]1[O-],inactive,
Cn1c(=O)c(=O)n(C)c2cc(S(=O)(=O)NCCc3ccccc3)ccc21,,29.1% [at 0.501 µM]
COc1cc(NC(=O)NCC2CCN(Cc3ccc(C)cc3)CC2)cc(OC)c1OC,inactive,
COc1cccc(NC(=O)CN2CCN(CC(=O)Nc3ccccc3Cl)CC2)c1,35.5 µM (active),
CC1CCCN(S(=O)(=O)c2ccc3[nH]c(=O)cc(C(=O)NCCc4ccc(Cl)cc4)c3c2)C1 (stereo not given),inactive,
O=C(NC(=S)Nc1ccccc1C(=O)O)c1ccc(-c2ccc(Br)cc2)o1,22.4 µM (active),
COc1ccc2c(c1)CCc1c(C(=O)Nc3cc(C)ccc3O)noc1-2,inactive,

# — PubChem BioAssay AID504332 (National Center for Advancing Translational Sciences (NCATS), 2011)
